Source: PubChem BioAssay (National Center for Advancing Translational Sciences (NCATS))
12-hLO inh: 12-hLO (ALOX12) enzyme inhibition; purified 12-hLO, xylenol orange hydroperoxide absorbance; 0.12% of 150,000 active; Potency, µM (series often up to 57.1 µM), usual class: inhibitors; P18054; AID 1452; also: nearly all actives have a fitted effect of over 55% in size
Target sequence (P18054 whole entry, looked up): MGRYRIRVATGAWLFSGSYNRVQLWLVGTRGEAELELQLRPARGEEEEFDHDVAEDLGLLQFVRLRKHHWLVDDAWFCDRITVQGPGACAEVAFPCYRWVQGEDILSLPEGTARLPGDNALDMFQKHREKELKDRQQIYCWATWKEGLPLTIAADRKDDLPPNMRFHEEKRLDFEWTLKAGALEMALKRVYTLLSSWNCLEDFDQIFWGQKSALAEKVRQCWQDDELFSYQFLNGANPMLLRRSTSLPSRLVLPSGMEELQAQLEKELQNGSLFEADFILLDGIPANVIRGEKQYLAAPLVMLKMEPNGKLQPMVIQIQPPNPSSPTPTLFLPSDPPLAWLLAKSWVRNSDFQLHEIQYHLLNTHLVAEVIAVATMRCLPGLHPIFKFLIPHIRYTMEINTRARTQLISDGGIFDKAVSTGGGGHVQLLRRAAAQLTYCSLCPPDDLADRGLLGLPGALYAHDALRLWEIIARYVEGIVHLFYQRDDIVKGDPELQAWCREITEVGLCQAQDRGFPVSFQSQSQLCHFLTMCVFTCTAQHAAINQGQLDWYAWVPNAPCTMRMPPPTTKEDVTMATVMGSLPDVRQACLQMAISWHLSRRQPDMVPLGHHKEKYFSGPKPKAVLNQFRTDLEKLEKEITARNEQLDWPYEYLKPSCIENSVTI
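Xylenol orange chromogenic assay: hydroperoxide from 12hLO oxidises Fe(II), giving red-shifted Fe(III)-XO absorbance. Conditions: 150 nM enzyme, 40 uM arachidonic acid, 25 mM Hepes pH 7.0, 0.01% Triton X-100, 30 min, room temperature.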
HPGD block: inhibitors of human 15-hydroxyprostaglandin dehydrogenase (HPGD) | purified HPGD, NADH fluorescence kinetic, PGE2 substrate | Potency, µM, actives largely listed as inhibitors | 4.3% of 150,000 active; active = well fitted inhibition curve with a large enough effect, not every such curve was filed as active; inconclusive = small, poorly fitted or top-dose-only effect, or another doubt; inactive = no such curve, though single readings can be large or run the other way
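NADH formation kinetics: reaction with 30 uM PGE2 and 1 mM NAD+ (final), 20 nM enzyme, Tris-HCl pH 8 with Tween 20, after 15 min compound preincubation at room temperature. Fluorescence change, last versus first of five reads.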
15-hLO-2 inh: blocks human 15-lipoxygenase 2 activity; purified 15hLO-2, xylenol orange hydroperoxide absorbance; O15296; Potency, µM (highest dose often 57.1 µM), actives largely listed as inhibitors; AID 881; 0.56% of 110,000 active; also: nearly all actives have a fitted effect of over 60% in size
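Enzyme 50 nM, AA 45 uM, 25 mM Hepes pH 7.5 + 0.01% Triton X-100; cpd preinc 15 min RT, rxn 90 min RT; stop/detect with 200 uM XO + 300 uM Fe(II) in 50 mM H2SO4, 30 min; A573/A405.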
PNC assembly inh: inhibitors of perinucleolar compartment assembly; 3.1% of 140,000 active; activity change (PNC), negative = inhibition, % at 10 µM; PC3M PTB-GFP, PNC prevalence imaging, 16 h; active compounds read low; AID 2417;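 active = readout at or below -70, meaning at least 70% loss of cells showing the perinucleolar compartment, a nuclear body marking cancer cells; inconclusive = readout between -30 and a set limit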
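Read-out is percentage of cells bearing a perinucleolar compartment, from automated 20x imaging of fixed, Hoechst-stained PC3M PTB-GFP cells. Cells were seeded 4 h, then exposed 16 h to compound (23 nl of library stock) in duplicate plates.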
IMPase Li cell: cell-permeable IMPase inhibitors with lithium potentiation; AID 1457; 0.35% of 210,000 active; CHO-M1 cells, IP1 TR-FRET (IP-One), carbachol + lithium; Potency, µM (doses to about 59.4 µM), hits mostly inhibitors;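 also: IP1 builds up when IMPase is blocked and the TR-FRET signal falls; nearly all actives have a fitted effect of over 50% in size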
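Test compounds were applied to CHO-M1 cells previously cultured for 16–30 h at 2000 per well. A small lithium amount accompanied them; after 30 min at 37C, IP1 was quantified by TR-FRET.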
IMPase cell inh: IMPase inhibition in cells; CHO-M1 cells, IP1 accumulation, HTRF TR-FRET ratio; inhibition (IP1 accumulation), % at 46.1 µM; 120,000 tested, under 10 active; AID 901; active = well fitted curve in the direction sought with a large enough effect in the signal ratio, not every such curve was filed as active; inconclusive = small, poorly fitted or top-dose-only effect, or a change in a side signal; inactive = no such curve, though single readings can be large or run the other way; the % refers to the signal ratio;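 also: cells stimulated with carbachol in lithium chloride buffer; higher means more IMPase inhibition seen as more IP1 and lower FRET ratio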
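CHO-M1 cells (CHO stably expressing M1 receptor), compound up to 46 uM final, stimulated with carbachol (50 uM as added) in buffer with 50mM LiCl, pH 7.4, 30 min at 37C. Cytosolic IP1 read by TR-FRET; AC50 from Hill fits.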
Hits are given with their value; i = inactive; ? = inconclusive; nt = not tested or not shown; [ ] = dose if it differs, or a comment. The list is not random: actives were taken first. Their share in the collection is about 5.3%. Unless noted, calls follow the shape of the dose curve; as a rule, active = well fitted curve in the direction sought with a large enough effect; inconclusive = small, poorly fitted or top-dose-only effect, or another doubt; inactive = no such curve, though single readings can be large; an effect the other way counts as inactive or inconclusive.

SMILES	12-hLO inh	HPGD block	15-hLO-2 inh	PNC assembly inh	IMPase Li cell	IMPase cell inh
Cc1ccc(C(=O)OCC(=O)c2c[nH]c3ccccc23)cc1	i	i	nt	i	i	nt
CCOC(=O)c1ccc(NC(=O)C2CCCO2)cc1 (configuration not stated)	i	25µM	i	i	i	i
CC1CCCN(C(=O)CSc2nnc(-c3cccnc3)n2C2CCCCC2)C1 (configuration not stated)	i	?	i	i	i	i
CC(C)c1ccc(S(=O)(=O)/N=C2/C=C(Sc3ncn[nH]3)C(=O)c3ccccc32)cc1	i	1.4µM	nt	?	i	?
O=C(CSc1nnc(Cn2c(=O)sc3ccccc32)n1-c1ccccc1)NCC1CCCO1 (configuration not stated)	i	i	i	-108	i	i
Cc1csc(SCC(=O)Nc2ccc(Cl)cn2)n1	i	i	i	?	i	i
O=C1Nc2ccc(Br)cc2C1=Nc1ccc(-c2nnc3n2CCCCC3)cc1	i	4µM	i	?	i	i
O=C(O)C1C2C=CC(C3CC23)C1C(=O)O (configuration not stated)	i	i	nt	i	i	i
O=C(/C=C/c1ccccc1)N/C(=C/c1ccccc1)C(=O)N1CCCCC1	i	nt	i	i	nt	i
CC(Oc1ccccc1)C(=O)Nc1ccccc1O (configuration not stated)	i	7.08µM	i	i	i	i
COc1cc(CNn2c(C)n[nH]c2=S)cc(Cl)c1OCc1ccccc1	?	15.8µM	?	i	i	i
Cn1cc(C(=O)N/N=C/C(Br)=C/c2ccccc2)ccc1=O	i	28µM	nt	i	i	nt
CCCn1nc(NC(=O)c2cccs2)c2cc3cc(OC)ccc3nc21	i	?	i	-90	i	i
O=C(NCc1ccco1)C(c1cccs1)N(C(=O)C1COc2ccccc2O1)c1cccc(O)c1 (configuration not stated)	i	i	i	-116	i	i
CC1=NC(C(F)(F)F)(C(F)(F)F)C2=C(CC(C)(C)CC2=O)N1Cc1ccco1	i	i	i	?	i	i
CN(C)CCCNC(=O)COc1ccc(Br)cc1Cl	i	i	nt	-87.3	i	nt
CCN1CCN(c2ncnc3c2cnn3-c2ccccc2)CC1	i	i	i	?	i	i
Cn1cc(C(=O)N/N=C/C(Br)=C\c2ccccc2)ccc1=O	i	i	i	i	i	i
O=C(Nc1ccc2c(c1)CCC2)C1CCCO1 (configuration not stated)	i	17.8µM	nt	i	i	i
O=C(Cc1cccs1)N1CCC(c2nc3c(nnn3Cc3ccccc3)c(=O)[nH]2)CC1	i	4.5µM	i	i	i	i
Cc1nn(-c2cccc(C(=O)O)c2)c(C)c1Oc1ccccc1O	i	i	i	i	i	i
O=c1n(-c2ccccc2)c(=O)n2n1CCCC2	i	i	i[2.29 µM]	-120.4	i	i
CC1CCN(c2ccccc2NC(=S)NC(=O)c2ccc(-c3cccc([N+](=O)[O-])c3)o2)CC1	i	i	16µM	?	i	i
CCn1c(SCC(=O)c2ccccc2)nnc1-c1cnccn1	i	17.8µM	i	i	i	i
COC(=O)N1CCC2(CC1)CCN(C(c1ccccc1)c1ccccc1)CC2	i	i	i	nt	i	nt
SMILES	12-hLO inh	HPGD block	15-hLO-2 inh	PNC assembly inh	IMPase Li cell	IMPase cell inh
CC(C)Cc1cc(C(=O)Nc2sc3c(c2C#N)CCC3)no1	i	?	i	i	i	i
Cc1nc(=O)cc(-c2ccccc2)n1-c1ccccc1	i	i	i	-107.8	i	i
Cc1ccccc1C1C(C#N)=C2N=C(N)c3c(sc4c3CCCCC4)N2C2=C1C(=O)CCC2 (configuration not stated)	i	i	i	i	i	i
CN1C(=O)/C(=N/OC(=O)c2ccccc2)c2ccccc21	i	14.1µM	i	i	i	i
O=C1CCCC/C1=C\Nc1ccc(O)cc1	?	i	i	-117	i	i
CC(C)(C)c1ccc(S(=O)(=O)/C=C/C#N)cc1	nt	10µM	nt	nt	i	nt
CCN(CC)S(=O)(=O)c1ccc2oc(SCC(=O)NCc3ccccc3)nc2c1	i	i	i	i	i	i
COc1ccc(OC)c(S(=O)(=O)Nc2ccc(O)c(Sc3ncn[nH]3)c2)c1	i	22µM	i	i	i	i
O=c1oc2cc(O)ccc2c2ccccc12	i	i	i	i	12.6µM	?
CSc1nnnn1-c1ccc(Cl)cc1	nt	nt	nt	nt	i	nt
CCc1cccc(NC(=O)CSCc2cc(=O)[nH][nH]2)c1	i	i	i	?	i	i
CN1CCN(C(=O)C(N)Cc2ccccc2)CC1 (configuration not stated)	nt	nt	nt	nt	i	nt
C[C@@]12CC(=O)[C@@H]3[C@@H](CCC4=CC(=O)CC[C@]43C)[C@@H]1CC=C2CC(=O)O	i[11.4 µM]	i	i[11.4 µM]	nt	i	nt
Cc1ccc(S(=O)(=O)Nc2ccc(O)c(Sc3ncn[nH]3)c2)cc1	nt	nt	nt	nt	i	nt
Cc1n(-c2ccccc2)c2ccc(Cl)cc2[n+]1CCO	nt	nt	nt	nt	i	nt
Cc1cc(SCNC(=O)c2ccccc2)nc(C(C)C)n1	nt	nt	nt	nt	i	nt
C[C@H](NC(=O)C1(c2ccccc2)CCN(C(=O)[C@H]2CSCN2C(=O)OC(C)(C)C)CC1)C(=O)O	i	i	i	i	i	i
Cc1cccc(N(CC(=O)Nc2ccccc2C(F)(F)F)S(=O)(=O)c2ccccc2)c1C	nt	nt	nt	nt	nt	i
Cc1nc(SCC(=O)NCc2ccco2)c2c3c(sc2n1)CCCC3	i	14µM	i	?	?	i
O=C(/C=C/c1ccco1)NC(=S)Nc1ccccn1	i	16µM	i	i	i	i
COc1ccc(-n2c(Cc3cccn3C)nnc2SCC(=O)Nc2nccs2)cc1	i	i	nt	-114	i	i
CCOC(=O)c1sc(NC(=S)NC(=O)c2ccco2)nc1C	i	i	nt	i	i	i
Cc1ccc(OCCn2cc(C#N)c3ccccc32)cc1	i	i	nt	?	i	i
Cc1cccn2c(=O)c(/C=N/O)c(N3CCCCC3)nc12	i	2µM	i	i	i	i
Cc1cc(C)nc(-n2nc(C)cc2Nc2ccccc2)n1	i	i	i	i	i	i
CC1CCCN(C(=O)CSc2nnc3n(C4CCCC4)c(=O)c4ccccc4n23)C1 (configuration not stated)	i	20µM	i	i	i	i
